# From PubChem BioAssay (EPA / NIEHS)
# Active and inactive are the calls of the source. Rule for the calls: active = hit-call score of the fitted dose curve at least 0.9, where 1 is the maximum; inactive = score below 0.9.
# Tests used:
# [1] = target: CCAAT/enhancer-binding protein beta (Homo sapiens) (UniProt P17676); assay: ATG_C_EBP_CIS: Attagene CIS-FACTORIAL HepG2 Assay for human CCAAT/Enhancer Binding Protein (C/EBP) beta (AID 2282927); conditions: HepG2 Attagene cis-factorial transcription factor reporter; actives raise or lower the signal
# Sequence of CCAAT/enhancer-binding protein beta (Homo sapiens) (P17676 whole entry, looked up): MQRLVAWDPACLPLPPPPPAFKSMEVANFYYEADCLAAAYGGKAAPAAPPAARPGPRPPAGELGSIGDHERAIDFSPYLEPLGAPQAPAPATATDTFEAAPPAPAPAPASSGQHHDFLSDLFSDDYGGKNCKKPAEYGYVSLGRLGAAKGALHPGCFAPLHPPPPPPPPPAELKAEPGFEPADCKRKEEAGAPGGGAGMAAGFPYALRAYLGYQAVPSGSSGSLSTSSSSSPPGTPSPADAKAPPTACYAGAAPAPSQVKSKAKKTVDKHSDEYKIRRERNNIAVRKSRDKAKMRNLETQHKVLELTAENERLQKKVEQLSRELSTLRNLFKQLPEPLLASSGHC
# How it was run: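 Endogenous transcription factor activity in human liver HepG2 cells is inferred from induction of a CEBPB-linked reporter mRNA. Exposure lasts 24 h; activity is fitted in both directions relative to DMSO.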
# [2] = ATG_CMV_CIS: Attagene CIS-FACTORIAL HepG2 Assay for human CMV (Internal Marker) (AID 2282928); conditions: HepG2 CMV promoter reporter, transcription factor profiling; actives raise or lower the signal;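 note: endpoint acts as a background internal control marker rather than a target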
# How it was run: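 CMV internal-marker background readout in transiently transfected HepG2 cells bearing cis-regulated reporter units. Reporter mRNA is measured 24 h after dosing by RT-PCR and capillary electrophoresis, with bidirectional fitting against DMSO.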
# [3] = ATG_DR4_LXR_CIS: Attagene CIS-FACTORIAL HepG2 Assay for human Liver X Receptor (LXR), DR4 submotif (AID 2282929); conditions: HepG2 Attagene DR4 cis-reporter, mRNA transcription; actives raise or lower the signal
# How it was run: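 Measures endogenous transcription factor activity via a DR4-driven reporter transcript in human HepG2 cells. Compounds incubated 24 h; mRNA quantified by RT-PCR and capillary electrophoresis, analysed as gain or loss of signal versus DMSO.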
# [4] = ATG_AP_1_CIS: Attagene CIS-FACTORIAL HepG2 Assay for human Activator Protein 1 (AP-1) (AID 2282931); conditions: HepG2 Attagene cis-factorial AP-1 reporter mRNA; actives raise or lower the signal
# How it was run: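 Bidirectional concentration-response fitting against DMSO controls. Underlying signal: reporter mRNA from cis-promoter constructs in transiently transfected HepG2, measured after 24 h by RT-PCR and capillary electrophoresis.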
# [5] = ATG_AP_2_CIS: Attagene CIS-FACTORIAL HepG2 Assay for human Activator Protein 2 (AP-2) (AID 2282932); conditions: HepG2 AP-2 cis-reporter, Attagene transcription factor profiling; actives raise or lower the signal
# How it was run: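 Step one: transient transfection of HepG2 with reporter transcription units. Step two: 24 h chemical exposure. Step three: RNA extraction, RT-PCR, labelled fragment analysis by capillary electrophoresis; DMSO serves as baseline.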
# [6] = ATG_BRE_CIS: Attagene CIS-FACTORIAL HepG2 Assay for human Bone Morphogenetic Protein (BMP) Response Element (BRE) (AID 2282933); conditions: HepG2 BMP response element reporter, Attagene transcription factor profiling; actives raise or lower the signal
# How it was run: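 Endogenous transcription factor activity at a BMP response element was monitored in transfected HepG2 cells 24 h after dosing. Fluorescent RT-PCR products were resolved by capillary electrophoresis, and activity was fitted in both directions versus DMSO.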
# [7] = target: Transcription factor E2F1 (Homo sapiens) (UniProt Q01094); assay: ATG_E2F_CIS: Attagene CIS-FACTORIAL HepG2 Assay for human E2F Transcription Factor 1 (AID 2282935); conditions: HepG2 Attagene cis-reporter, E2F reporter RNA transcripts; actives raise or lower the signal
# Sequence of Transcription factor E2F1 (Homo sapiens) (Q01094 whole entry, looked up): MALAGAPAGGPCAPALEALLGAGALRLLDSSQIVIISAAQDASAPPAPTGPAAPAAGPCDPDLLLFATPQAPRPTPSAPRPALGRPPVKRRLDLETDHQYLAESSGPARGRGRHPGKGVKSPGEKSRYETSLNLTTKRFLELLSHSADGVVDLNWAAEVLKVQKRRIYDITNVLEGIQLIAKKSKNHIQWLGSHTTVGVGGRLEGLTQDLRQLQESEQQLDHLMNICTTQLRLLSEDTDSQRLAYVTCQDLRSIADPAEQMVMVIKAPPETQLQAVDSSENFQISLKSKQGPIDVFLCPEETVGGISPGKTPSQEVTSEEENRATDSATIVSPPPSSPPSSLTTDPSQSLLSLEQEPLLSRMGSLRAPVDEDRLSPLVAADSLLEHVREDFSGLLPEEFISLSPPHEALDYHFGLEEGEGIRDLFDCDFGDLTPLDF
# How it was run: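 Total RNA from 24 h-treated, reporter-transfected HepG2 cells undergoes DNase I treatment, oligo(dT) reverse transcription, PCR and 6-FAM primer extension before capillary electrophoresis.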
# [8] = ATG_E_Box_CIS: Attagene CIS-FACTORIAL HepG2 Assay for human Enhancer Box (E-box) (AID 2282936); conditions: HepG2 E-box cis-reporter transcription, actives raise or lower the signal
# How it was run: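 DMSO served as negative control and baseline for bidirectional fitting. Human hepatoma HepG2 cells, transiently transfected with cis-reporter constructs, were dosed 24 h; reporter mRNA read by RT-PCR and capillary electrophoresis.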
# [9] = ATG_M_61_CIS: Attagene CIS-FACTORIAL HepG2 Assay for M61 Transcription Factor (Internal Marker) (AID 2282937); conditions: HepG2 Attagene CIS-FACTORIAL M61 internal marker reporter; actives raise or lower the signal
# How it was run: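 Fluorescence from labelled cDNA fragments, separated by capillary electrophoresis, quantifies reporter induction. HepG2 cells bearing transiently transfected cis-promoter MRTUs were incubated with test chemical for 24 h; DMSO defined baseline for gain/loss fitting.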
# [10] = ATG_EGR_CIS: Attagene CIS-FACTORIAL HepG2 Assay for human Early Growth Response 1 (EGR1) (AID 2282938); conditions: HepG2 Attagene CIS-FACTORIAL EGR reporter mRNA; actives raise or lower the signal
# How it was run: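 Cell-based multiplex transcription assay: HepG2 carrying transfected cis-element reporter units, 24 h chemical treatment. Fluorescence from capillary electrophoresis of RT-PCR products gives mRNA levels; fitting is bidirectional relative to DMSO.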
# [11] = ATG_Ets_CIS: Attagene CIS-FACTORIAL HepG2 Assay for human Erythroblast Transformation Specific (ETS) (AID 2282941); conditions: HepG2 ETS cis-reporter transcription, actives raise or lower the signal
# How it was run: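 HepG2 cells transfected with multiple cis-regulated reporter units measuring endogenous ETS-driven transcription, 24 h after dosing. Reporter mRNA quantified by RT-PCR with capillary electrophoresis; bidirectional fit relative to DMSO.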
# [12] = ATG_GATA_CIS: Attagene CIS-FACTORIAL HepG2 Assay for human GATA Binding Protein (AID 2282944); conditions: HepG2 GATA cis-element reporter, Attagene multiplex mRNA; actives raise or lower the signal
# How it was run: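 Endogenous transcription factor activity was captured through cis-promoter-driven reporters in transfected HepG2 cells. After 24 h exposure, reporter transcripts were quantified by RT-PCR with fluorescent capillary electrophoresis, and responses fitted both directions against DMSO.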
# [13] = ATG_GLI_CIS: Attagene CIS-FACTORIAL HepG2 Assay for human Zinc Finger Protein GLI1 (AID 2282945); conditions: HepG2, Attagene cis-factorial reporter mRNA, GLI element; actives raise or lower the signal
# How it was run: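 Bidirectional curve fits relative to DMSO, using reporter mRNA levels from RT-PCR plus capillary electrophoresis. Cells were HepG2 transiently carrying cis-regulated reporter constructs, harvested 24 h after dosing.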
# [14] = ATG_ISRE_CIS: Attagene CIS-FACTORIAL HepG2 Assay for human Interferon Regulatory Factor 1 (IRF1) binding to an Interferon-Stimulated Response Element (ISRE) (AID 2282948); conditions: HepG2 ISRE cis-reporter (Attagene), mRNA transcription readout; actives raise or lower the signal
# How it was run: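 Transiently transfected HepG2 cells carrying cis-element reporter units, dosed 24 hours. Reporter mRNA quantified by RT-PCR, fluorescent primer extension, HpaI digestion and capillary electrophoresis. Bidirectional fitting relative to DMSO.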
# [15] = ATG_M_32_CIS: Attagene CIS-FACTORIAL HepG2 Assay for M32 Transcription Factor (Internal Marker) (AID 2282949); conditions: HepG2 Attagene cis-factorial M32 reporter, mRNA; actives raise or lower the signal;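 note: background control marker of the multiplexed CIS panel rather than a real target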
# How it was run: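 Internal background marker read-out: RT-PCR/capillary electrophoresis fluorescence of reporter transcripts from transiently transfected HepG2 cells after 24 h chemical exposure. Activity fitted bidirectionally relative to DMSO negative control.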
# [16] = ATG_M_06_CIS: Attagene CIS-FACTORIAL HepG2 Assay for M06 Transcription Factor (Internal Marker) (AID 2282950); conditions: HepG2 Attagene CIS-FACTORIAL M06 internal marker reporter; actives raise or lower the signal
# How it was run: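 Steps: transfect HepG2 with multiplexed cis-element reporter constructs; dose chemical 24 h; extract RNA with DNase treatment; reverse-transcribe, PCR-amplify, 6-FAM label, HpaI digest; separate fragments by capillary electrophoresis. Activity fitted both directions versus DMSO.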
# [17] = target: Hepatocyte nuclear factor 6 (Homo sapiens) (UniProt Q9UBC0); assay: ATG_HNF6_CIS: Attagene CIS-FACTORIAL HepG2 Assay for human Hepatocyte Nuclear Factor 6 (HNF6) (AID 2282952); conditions: HepG2 Attagene cis-factorial HNF6 reporter transcription; actives raise or lower the signal
# Sequence of Hepatocyte nuclear factor 6 (Homo sapiens) (Q9UBC0 whole entry, looked up, the tested form may be a part): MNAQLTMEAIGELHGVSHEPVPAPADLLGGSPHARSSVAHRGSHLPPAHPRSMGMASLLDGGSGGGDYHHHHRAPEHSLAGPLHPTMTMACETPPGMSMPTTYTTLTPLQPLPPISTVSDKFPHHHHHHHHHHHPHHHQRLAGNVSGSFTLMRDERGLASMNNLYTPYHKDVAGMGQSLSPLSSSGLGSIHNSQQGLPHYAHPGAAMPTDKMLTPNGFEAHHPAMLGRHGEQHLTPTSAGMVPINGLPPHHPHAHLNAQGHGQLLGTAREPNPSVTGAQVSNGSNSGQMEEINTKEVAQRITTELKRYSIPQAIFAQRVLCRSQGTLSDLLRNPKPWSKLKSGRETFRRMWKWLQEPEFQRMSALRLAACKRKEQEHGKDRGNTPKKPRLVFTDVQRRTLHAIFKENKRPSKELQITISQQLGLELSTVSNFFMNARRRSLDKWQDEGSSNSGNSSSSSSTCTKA
# How it was run: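 HepG2 cells transiently transfected with cis-element-driven multiplexed reporter units measuring endogenous transcription factor activity. After 24 h exposure, reporter mRNA quantified by RT-PCR, FAM-labelled fragments and capillary electrophoresis; bidirectional fitting versus DMSO.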
# [18] = ATG_MRE_CIS: Attagene CIS-FACTORIAL HepG2 Assay for human Metal Responsive Element (MRE) (AID 2282954); conditions: HepG2 MRE cis-reporter transcription, Attagene multiplex; actives raise or lower the signal
# How it was run: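 After a 24 h chemical exposure, transiently transfected HepG2 cells yield RNA whose reporter sequences are amplified, FAM-labelled and sized by capillary electrophoresis. Curves are fitted bidirectionally relative to DMSO.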
# [19] = ATG_PXRE_CIS: Attagene CIS-FACTORIAL HepG2 Assay for human Pregnane X Receptor Element (PXRE) (AID 2282957); conditions: HepG2 Attagene CIS-FACTORIAL PXRE reporter, mRNA; actives raise or lower the signal
# How it was run: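 HepG2 cells transiently transfected with cis-element-driven multiplexed reporter units; after 24 h chemical exposure, reporter mRNA measured by RT-PCR, 6-FAM labelling, HpaI digestion and capillary electrophoresis. Bidirectional fitting relative to DMSO.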
# [20] = ATG_Sox_CIS: Attagene CIS-FACTORIAL HepG2 Assay for human SRY-box transcription factor (SOX) (AID 2282960); conditions: HepG2 Attagene cis-factorial SOX reporter, mRNA; actives raise or lower the signal
# How it was run: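 After 24 h of chemical treatment, transfected HepG2 reporter cells are lysed for total RNA. Transcript levels come from RT-PCR with labelled primer extension and capillary electrophoresis, analysed bidirectionally versus DMSO.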
structure (smiles),measurement,setting,value
CC(=O)c1cc2c(cc1C)C(C)(C)C(C)CC2(C)C (stereo not given),AC50,[1],108 µM (active)
same,AC50,[2],28.1 µM (active)
same,AC50,[3],26.1 µM (active)
same,AC50,[4],26.6 µM (active)
same,AC50,[5],158 µM (active)
same,AC50,[6],26.5 µM (active)
same,outcome,[7],inactive
same,outcome,[8],inactive
same,outcome,[9],inactive
same,outcome,[10],inactive
same,outcome,[11],inactive
same,outcome,[12],inactive
same,AC50,[13],75.5 µM (active)
same,outcome,[14],inactive
same,outcome,[15],inactive
same,outcome,[16],inactive
same,AC50,[17],171 µM (active)
same,AC50,[18],43.8 µM (active)
same,AC50,[19],2.25 µM (active)
same,outcome,[20],inactive
NNc1ccccc1,outcome,[1],inactive
same,outcome,[2],inactive
same,outcome,[3],inactive
same,outcome,[4],inactive
same,outcome,[5],inactive
same,outcome,[6],inactive
same,outcome,[7],inactive
same,outcome,[8],inactive
same,outcome,[9],inactive
same,outcome,[10],inactive
same,outcome,[11],inactive
same,outcome,[12],inactive
same,outcome,[13],inactive
same,outcome,[14],inactive
same,outcome,[15],inactive
same,outcome,[16],inactive
same,outcome,[17],inactive
same,outcome,[18],inactive
same,AC50,[19],38.9 µM (active)
same,outcome,[20],inactive
O=[N+]([O-])c1cc(C(F)(F)F)c(Cl)c([N+](=O)[O-])c1Cl,outcome,[1],inactive
same,AC50,[2],5.9 µM (active)
same,AC50,[3],5.08 µM (active)
same,outcome,[4],inactive
same,outcome,[5],inactive
same,outcome,[6],inactive
same,outcome,[7],inactive
same,AC50,[8],5.43 µM (active)
same,outcome,[9],inactive
same,AC50,[10],4.82 µM (active)
same,outcome,[11],inactive
same,outcome,[12],inactive
same,outcome,[13],inactive
same,AC50,[14],5.65 µM (active)
same,outcome,[15],inactive
same,outcome,[16],inactive
same,outcome,[17],inactive
same,AC50,[18],5.11 µM (active)
same,outcome,[19],inactive
same,AC50,[20],5.81 µM (active)
O=C(O)c1cc[c]([Hg][Cl])cc1,outcome,[1],inactive
same,outcome,[2],inactive
same,outcome,[3],inactive
same,outcome,[4],inactive
same,outcome,[5],inactive
same,outcome,[6],inactive
same,outcome,[7],inactive
same,outcome,[8],inactive
same,outcome,[9],inactive
same,outcome,[10],inactive
same,outcome,[11],inactive
same,outcome,[12],inactive
same,outcome,[13],inactive
same,outcome,[14],inactive
same,outcome,[15],inactive
same,outcome,[16],inactive
same,outcome,[17],inactive
same,AC50,[18],7.75 µM (active)
same,outcome,[19],inactive
same,outcome,[20],inactive
CCOC(=O)C1OC1(C)c1ccccc1 (stereo not given),outcome,[1],inactive
same,outcome,[2],inactive
same,outcome,[3],inactive
same,outcome,[4],inactive
same,outcome,[5],inactive
same,outcome,[6],inactive
same,outcome,[7],inactive
same,outcome,[8],inactive
same,outcome,[9],inactive
same,outcome,[10],inactive
same,outcome,[11],inactive
same,outcome,[12],inactive
same,outcome,[13],inactive
same,outcome,[14],inactive
same,outcome,[15],inactive
same,outcome,[16],inactive
same,outcome,[17],inactive
same,outcome,[18],inactive
same,AC50,[19],100 µM (active)
same,outcome,[20],inactive
CC(O)CN(CC(C)O)CC(C)O (stereo not given),outcome,[1],inactive
same,outcome,[2],inactive
same,outcome,[3],inactive
same,outcome,[4],inactive
same,outcome,[5],inactive
same,outcome,[6],inactive
same,outcome,[7],inactive
same,outcome,[8],inactive
same,outcome,[9],inactive
same,outcome,[10],inactive
same,outcome,[11],inactive
same,outcome,[12],inactive
same,outcome,[13],inactive
same,outcome,[14],inactive
same,outcome,[15],inactive
same,outcome,[16],inactive
same,outcome,[17],inactive
same,outcome,[18],inactive
same,outcome,[19],inactive
same,outcome,[20],inactive
O=C1C(Cl)=C(Cl)C(=O)C(Cl)=C1Cl,outcome,[1],inactive
same,outcome,[2],inactive
same,AC50,[3],66.9 µM (active)
same,AC50,[4],130 µM (active)
same,outcome,[5],inactive
same,outcome,[6],inactive
same,outcome,[7],inactive
same,AC50,[8],58.4 µM (active)
same,outcome,[9],inactive
same,AC50,[10],137 µM (active)
same,outcome,[11],inactive
same,outcome,[12],inactive
same,outcome,[13],inactive
same,outcome,[14],inactive
same,outcome,[15],inactive
same,outcome,[16],inactive
same,outcome,[17],inactive
same,outcome,[18],inactive
same,outcome,[19],inactive
same,outcome,[20],inactive
